Most compounds without a hit are left out; they make up all but 2.5% or so of the library.
SUMO HTRF inh: inhibitors of human SUMOylation (UBC9); P63279; HTRF SUMOylation assay, SAE1/SAE2 + UBC9, in vitro; inhibition, % at 35 µM; 0.36% of 290,000 active; AID 2006; in the data active means inhibition above about 50%, passing the limit was not always enough
PHOSPHO1 block: blocks human PHOSPHO1 phosphatase activity. Q8TCT1. recombinant PHOSPHO1, absorbance phosphatase assay. inhibition, % at 13.3 µM. 1.1% of 290,000 active. AID 1565; in the data active means inhibition above about 60%
G6PDH counter: L. mesenteroides G6PDH inhibition counter-screen; Purified L. mesenteroides G6PDH, diaphorase/resazurin coupled fluorescence, 45 min; inhibition, % at 5 µM; 0.12% of 200,000 active; AID 1020; in the data active means inhibition above about 50%
p97 ATPase inh: blocks human p97 ATPase activity; P55072; recombinant p97 ATPase, Kinase-Glo ATP luminescence, 3 h; inhibition, % at 8 µM; 0.42% of 220,000 active; AID 1481; in the data active means inhibition above about 15%
Target sequence (P55072 whole entry, looked up): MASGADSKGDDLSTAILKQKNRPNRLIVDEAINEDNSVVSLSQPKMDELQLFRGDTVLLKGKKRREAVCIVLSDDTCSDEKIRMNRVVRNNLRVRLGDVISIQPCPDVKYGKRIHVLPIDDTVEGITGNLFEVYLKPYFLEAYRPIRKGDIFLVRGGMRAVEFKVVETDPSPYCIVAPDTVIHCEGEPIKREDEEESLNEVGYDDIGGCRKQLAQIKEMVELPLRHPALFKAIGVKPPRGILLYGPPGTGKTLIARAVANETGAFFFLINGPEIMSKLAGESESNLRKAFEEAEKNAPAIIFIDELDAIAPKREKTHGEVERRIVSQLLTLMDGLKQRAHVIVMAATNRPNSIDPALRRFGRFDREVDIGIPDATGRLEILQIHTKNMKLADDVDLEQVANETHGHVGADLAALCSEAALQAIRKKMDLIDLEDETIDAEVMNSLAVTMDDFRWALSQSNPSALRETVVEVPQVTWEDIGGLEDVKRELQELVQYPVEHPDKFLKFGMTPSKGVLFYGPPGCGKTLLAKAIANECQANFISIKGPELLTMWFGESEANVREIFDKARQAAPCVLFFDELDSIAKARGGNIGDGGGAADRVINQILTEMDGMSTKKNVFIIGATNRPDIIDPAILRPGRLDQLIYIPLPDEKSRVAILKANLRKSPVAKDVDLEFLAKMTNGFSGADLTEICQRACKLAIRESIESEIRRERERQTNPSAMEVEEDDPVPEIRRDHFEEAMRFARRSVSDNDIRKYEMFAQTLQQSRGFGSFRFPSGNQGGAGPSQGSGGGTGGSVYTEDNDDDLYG
M18AAP inhibitor: blocks P. falciparum M18 aspartyl aminopeptidase. recombinant PfM18AAP, H-Glu-NHMec fluorogenic cleavage. inhibition, % at 7.35 µM. 1.2% of 290,000 active. AID 1822;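 active means inhibition above the campaign mean inhibition over all tested compounds plus 3 SD, cut at about 28% in these data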
HDAC3 inh: blocks human histone deacetylase 3; O15379; recombinant HDAC3, fluorogenic peptide/trypsin coupled, fluorescence; inhibition, % at 8.3 µM; 0.15% of 320,000 active; AID 2718; in the data active means inhibition above about 26%, passing the limit was not always enough
p97 confirm: human p97 ATPase inhibition, confirmation; 44% of 760 active; shares compounds with p97 ATPase inh; inhibition, % at 8 µM; recombinant p97 ATPase, Kinase-Glo ATP luminescence; AID 1517;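 active means percent inhibition of p97 ATPase above a set limit, the primary screen's mean plus 3 SD, cut at about 15% in these data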
Each line names hits and unclear results; the compound was inactive in the other large screens (follow-up assays come after a bar, where shown).

NS(=O)(=O)c1ccc(CCNC(=O)CCCn2c(=O)[nH]c3ccc(Br)cc3c2=O)cc1	p97 ATPase inh 26 | p97 confirm inactive
COc1ccccc1N1CCN(Cc2cc(=O)n3ccsc3n2)CC1	p97 ATPase inh 16.1 | p97 confirm inactive
O=C(CN(C(=O)Cn1nnc(-c2cccs2)n1)c1ccc2c(c1)OCCO2)NC1CCCCC1	p97 ATPase inh 15 | p97 confirm inactive
CC(C(=O)Nc1ccc2c(c1)OCO2)N1CCN(C)CC1 (centres undefined)	p97 ATPase inh 21.9 (no result: G6PDH counter) | p97 confirm inactive
Cc1ccc(N=Nc2c(=O)[nH]n3c(C)cc(C)nc23)cc1	none
O=C(O)c1cccc2c1C(=O)c1ccc(-c3ccc(Cl)c(C(F)(F)F)c3)cc1S2(=O)=O	none (no result: SUMO HTRF inh, PHOSPHO1 block, G6PDH counter, p97 ATPase inh, M18AAP inhibitor)
CSc1nc(N(CCO)CCO)c2sc3nc(-c4ccco4)c4c(c3c2n1)CCC4	SUMO HTRF inh 62.0, PHOSPHO1 block 78.7, p97 ATPase inh 19.6 (no result: HDAC3 inh) | p97 confirm inactive
O=C(O)c1cc(-c2cccc3ccccc23)nc2ccccc12	none (no result: G6PDH counter, p97 ATPase inh)
N#C/C(=C/c1ccco1)C(N)=S	p97 ATPase inh 27 (no result: G6PDH counter, HDAC3 inh) | p97 confirm inactive
O=[N+]([O-])c1ccc(N2CCCC2)cc1NC1CC1	none
O=C(Cc1ccccc1)NC1(O)C(=O)c2ccccc2C1=O	p97 ATPase inh 16 (no result: G6PDH counter) | p97 confirm 15
Cn1cc(Cl)c(-c2n[nH]c(=S)n2-c2ccccc2)n1	none
Cc1cc(NCc2ccccc2)nc(-c2ccccc2O)n1	p97 ATPase inh 20 | p97 confirm 35
COc1ccc(C2C(C(C)=O)=C(C)N=c3s/c(=C\c4ccc5c(c4)OCO5)c(=O)n32)c(OC)c1 (centres undefined)	none (no result: SUMO HTRF inh, PHOSPHO1 block, G6PDH counter)
Cc1[nH][nH]c(=O)c1C(c1c(C)[nH][nH]c1=O)c1cn(Cc2ccc(Cl)c(Cl)c2)c2ccccc12	p97 ATPase inh 42 | p97 confirm inactive
O=C(Nc1ccc(F)cc1)C1C(c2ccccc2)C1(Cl)Cl (centres undefined)	p97 ATPase inh 40.9 | p97 confirm 46.9
N=C1/C(=C\c2coc3ccccc3c2=O)C(=O)N=C2SC(c3ccncc3)=NN12	p97 ATPase inh 31.8 (no result: G6PDH counter, HDAC3 inh) | p97 confirm 43.5
Nc1c(C(=O)Nc2ccccc2)sc2nc(-c3ccco3)ccc12	SUMO HTRF inh 58.5, p97 ATPase inh 18.5 | p97 confirm 17.8
Cn1c(=NC(=O)CCl)sc2ccccc21	p97 ATPase inh 20.3 | p97 confirm 21.7
Cc1ccc(C(=O)NC2(O)C(=O)c3ccccc3C2=O)cc1C	p97 ATPase inh 26 (no result: SUMO HTRF inh, G6PDH counter) | p97 confirm 26
Cc1ccc(NCc2nc3ccccc3n2C)cc1	none
COc1ccccc1CN(Cc1cc2cc3c(cc2[nH]c1=O)OCCO3)Cc1nnnn1Cc1ccco1	none
Cc1c(C#N)c(N)nc(Cl)c1C#N	none
CN1CCN(CCCNC(=O)c2cn(C3CCCCC3)c(=O)c3c2c2ccccc2n3C)CC1	p97 ATPase inh 23 | p97 confirm inactive
Cc1sc(NC(=O)CSC2=NCCS2)nc1-c1ccccc1	none
O=C(COC(=O)[C@@H]1CC(O)CN1S(=O)(=O)c1ccc(Cl)cc1)NC(=O)NCc1ccccc1 (some centres undefined)	none (no result: SUMO HTRF inh, PHOSPHO1 block, G6PDH counter, p97 ATPase inh, M18AAP inhibitor)
O=C1NC(=S)S/C1=C\C=C\c1ccc([N+](=O)[O-])o1	SUMO HTRF inh 86.4, p97 ATPase inh 45.3 (no result: G6PDH counter, HDAC3 inh) | p97 confirm 18.3
CN(Cc1c(C(=O)N2CCCCCCC2)nc2ccc(Cl)cn12)C1CCOC1 (centres undefined)	none (no result: G6PDH counter, p97 ATPase inh)
O=C(NCCC1CC1(Cl)Cl)Nc1ccccc1 (centres undefined)	p97 ATPase inh 23 (no result: G6PDH counter) | p97 confirm inactive
O=C(NN1C(=O)/C(=C/C=C/c2ccco2)SC1=S)c1ccccc1O	SUMO HTRF inh 79.0, PHOSPHO1 block 85.9, p97 ATPase inh 55.2 (no result: G6PDH counter) | p97 confirm 21.3
CCn1nc(C)c(CN2CCCC(CNS(=O)(=O)c3ccc(OC)cc3)C2)c1C (centres undefined)	none (no result: G6PDH counter, p97 ATPase inh)
CCOC(=O)c1[nH]c2ccc(Br)cc2c1NC(=O)CCN1CCC(C(=O)OCC)CC1	p97 ATPase inh 18 | p97 confirm 16
CC1CCCC(NC(=O)CCC(=O)NCc2ccccc2)C1C (centres undefined)	none (no result: G6PDH counter, p97 ATPase inh)
Cn1c(=NC(=O)c2ccco2)sc2ccccc21	none
Cc1cc(C)n(Cc2ccc(C(=O)O)cc2)n1	none
Cc1cc(N)c2cc(NC(=O)/C=C/c3ccccc3Cl)ccc2n1	p97 ATPase inh 24.2 (no result: G6PDH counter) | p97 confirm 22.6
CCc1ccc(NC(=O)COc2cccc(-n3cnnn3)c2)cc1	none (no result: G6PDH counter, p97 ATPase inh)
N#Cc1c(NC(=O)c2ccc(Br)o2)n(-c2ccccc2)c2nc3ccccc3nc12	SUMO HTRF inh 95, p97 ATPase inh 47 (no result: G6PDH counter) | p97 confirm 41
O=C(O)C1CSC(c2ccc(O)c([N+](=O)[O-])c2)N1 (centres undefined)	p97 ATPase inh 16.4 (no result: HDAC3 inh) | p97 confirm inactive

From PubChem BioAssay
